Screening data: PubChem, National Center for Advancing Translational Sciences (NCATS)
Most compounds without a hit are left out; they make up all but 9.2% or so of the library.
ELG1 repair inh = ELG1-dependent DNA repair inhibition; HEK293T ELG1-luciferase reporter, luminescence, 16 h; DNA damage induced by 5-fluorouridine; Potency, µM (titrated, usually from 46.1 µM), for inactives: at the top dose activity change, negative = inhibition, actives largely listed as inhibitors; actives 2.3% (n = 330,000); also: % is scaled to controls: 0 for no effect and ±100 for the full control effect; nearly all actives have a fitted effect of over 55% in size
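Quantitative HTS, concentration-response format. 2,000 cells/well co-treated with 5-fluorouridine and compound, 16 hr in 5% CO2 at 37 °C; ONE-Glo luminescence read after 30 min.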
SMN2 splice up = SMN2 splice variant enhancement; AID 1458; Potency, µM (doses to about 46.1 µM), for the others: at the top dose activity change, positive = activation, most hits filed as activators; actives 2.8% (n = 210,000); HEK293 SMN2-luciferase splicing reporter, luminescence, 30-36 h; also: % of control where 0% means no effect; nearly all actives have a fitted effect of over 55% in size
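HEK293 cells carry an SMN2 […]–luciferase reporter in which exon 7 inclusion puts luciferase in frame. Cells were plated 10-12 h before compound addition, then incubated 30-36 h at 37C. ONE-Glo luminescence was read; sodium butyrate at 4.5 mM final served as control.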
ELG1 genotox = induces genotoxicity in HEK293T cells with luciferase-tagged ELG1. HEK293T ELG1-luciferase reporter, luminescence, 16 h. Potency, µM (doses to about 46 µM), for inactives: at the top dose activity change, positive = activation, actives largely listed as activators. actives 1.3% (n = 330,000); also: % of control where 0% means no effect; nearly all actives have a fitted effect of over 60% in size
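Genotoxic stress is detected as increased luminescence from luciferase-tagged ELG1 in HEK293T cells, measured with ONE-Glo after a 16 hr treatment at 37 °C.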
Rab9 prom act = activators of Rab9 promoter. Huh7 Rab9 promoter-luciferase reporter, luminescence, 24 h. Potency, µM (titrated, usually from 9.22 µM), for inactives: at the highest dose activation, negative = inhibition, most hits filed as activators. actives 2.8% (n = 320,000); also: % of control where 0% means no effect; nearly all actives have a fitted effect of over 60% in size
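Measured in stably transfected Huh7 cells bearing a Rab9 promoter–luciferase construct: 24 h compound treatment at 37 °C, followed by luminescence detection.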
FLuc modulator = counter-screen for miR-21 project: firefly luciferase inhibitors or activators; purified FLuc, Km substrates, luminescence inhibition; AID 588342; actives 6.9% (n = 360,000); Potency, µM (highest dose often 57.5 µM), inactives show top-dose activity change, negative = inhibition, usual class: inhibitors;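 also: plate controls were vehicle for no effect and reference inhibitor for full effect; nearly all actives have a fitted effect of over 55% in size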
Target sequence (P08659 whole entry, looked up): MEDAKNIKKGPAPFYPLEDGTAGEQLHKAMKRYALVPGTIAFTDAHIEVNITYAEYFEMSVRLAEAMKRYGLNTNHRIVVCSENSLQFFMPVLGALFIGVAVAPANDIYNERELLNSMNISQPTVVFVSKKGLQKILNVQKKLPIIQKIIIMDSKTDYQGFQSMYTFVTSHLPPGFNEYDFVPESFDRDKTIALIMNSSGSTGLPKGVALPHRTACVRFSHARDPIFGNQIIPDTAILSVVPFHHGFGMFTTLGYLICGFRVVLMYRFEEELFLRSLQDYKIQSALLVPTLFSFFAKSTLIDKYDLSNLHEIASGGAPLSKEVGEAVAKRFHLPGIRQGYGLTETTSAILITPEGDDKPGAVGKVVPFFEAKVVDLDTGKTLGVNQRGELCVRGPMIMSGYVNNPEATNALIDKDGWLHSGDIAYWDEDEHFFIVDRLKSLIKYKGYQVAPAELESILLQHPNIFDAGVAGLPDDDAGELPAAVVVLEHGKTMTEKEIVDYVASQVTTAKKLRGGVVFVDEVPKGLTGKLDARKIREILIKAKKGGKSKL
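Biochemical qHTS of compounds, final roughly 60 µM downward over six points, against 10 nM purified firefly luciferase using Km concentrations of substrates (10 uM D-luciferin, 10 uM ATP) in Tris acetate pH 7.5 buffer; luminescence output.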
NPC1 prom act = activators of NPC1 promoter. Huh7 NPC1 promoter luciferase reporter, 24 h. Potency, µM (series often up to 9.22 µM), for the others: top-dose activation, usual class: activators. actives 2.4% (n = 320,000). AID 485313; also: % of control where 0% means no effect; nearly all actives have a fitted effect of over 60% in size
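In 1536-well qHTS, Huh7 cells harboring an NPC1 promoter–luciferase construct received compound for 24 h; activation was quantified by luminescence following luciferase reagent addition.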
* marks the source's active call; other numbers are inactive results; [ ] = another dose, or the depositor's remark. Calls follow the shape of the dose curve; as a rule, active = well fitted curve in the direction sought with a large enough effect; inconclusive = small, poorly fitted or top-dose-only effect, or another doubt; inactive = no such curve, though single readings can be large; an effect the other way counts as inactive or inconclusive. Potency is read from the fitted curve at half-maximal effect.

`CCOc1ccc(C(=O)Nc2nnn(CC)n2)cc1` gave ELG1 repair inh inconclusive, ELG1 genotox 10µM*, Rab9 prom act 4µM*, FLuc modulator 12µM* and NPC1 prom act 4µM*.
COCCOC(=O)c1c(NC(=O)CN2CCCc3ccccc32)sc(C(N)=O)c1C was read as ELG1 repair inh 7.3µM*, ELG1 genotox -4%, Rab9 prom act -3%, FLuc modulator 4% and NPC1 prom act 0%.
CCC1CCCCN1CCCNC(=O)c1ccc2c(c1)sc1nc(-c3ccc(F)cc3)cn12 (centres undefined) was read as FLuc modulator -6%.
For O=C(COc1ccc(Br)cc1)c1ccc2c(c1)CCCC2 the results were ELG1 repair inh 16%, SMN2 splice up -8%, ELG1 genotox 5%, Rab9 prom act 12%, FLuc modulator inconclusive and NPC1 prom act 16%.
For CCN(CC)S(=O)(=O)c1ccc(NC=C(C#N)C#N)cc1 the results were ELG1 repair inh -15%, ELG1 genotox -6%, Rab9 prom act -10%, FLuc modulator 2% and NPC1 prom act 1%.
CN(C(=O)COc1ccc(S(=O)(=O)N2CCOCC2)cc1[N+](=O)[O-])C1CCS(=O)(=O)C1 (centres undefined) was read as ELG1 repair inh 3%, ELG1 genotox -5%, Rab9 prom act -14%, FLuc modulator 0% and NPC1 prom act -7%.
Screening CCOC(=O)c1c(C)oc2ncnc(Nc3ccc(F)cc3Cl)c12 returned FLuc modulator -4%.
Cc1ccc(N(Cc2cccs2)C(=O)COc2ccccc2[N+](=O)[O-])cc1 was read as FLuc modulator -14%.
Screening CN(C(=O)C(=O)c1cn(CC(=O)N2CCCC2)c2ccccc12)C1CCCCC1 returned ELG1 repair inh 1%, ELG1 genotox 0%, Rab9 prom act 3%, FLuc modulator 5% and NPC1 prom act 2%.
Screening Cc1cc(NC(=O)Nc2ccc(F)cc2F)n(C)n1 returned ELG1 repair inh -7%, SMN2 splice up -5%, ELG1 genotox 7%, Rab9 prom act 17%, FLuc modulator -4% and NPC1 prom act 6%.
For Cc1cc(C(=O)Nc2sc3c(c2C#N)CCCCC3)cs1 the results were ELG1 repair inh inconclusive, SMN2 splice up 11µM*, ELG1 genotox 0.82µM*, Rab9 prom act 1.1µM*, FLuc modulator 0.95µM* and NPC1 prom act inconclusive.
For CC(=O)Nc1nc2ccccc2n1CCOc1ccccc1Cl the results were ELG1 repair inh inconclusive, SMN2 splice up -46%, ELG1 genotox -4%, Rab9 prom act -11%, FLuc modulator -2% and NPC1 prom act -5%.
For COc1ccc(CC(=O)N(Cc2ccccc2)c2ccccc2)cc1S(=O)(=O)N1CCOCC1 the results were ELG1 repair inh 16µM*, ELG1 genotox -19%, Rab9 prom act 8%, FLuc modulator -3% and NPC1 prom act -5%.
CC(=O)C(C)Oc1ccc2c3c(c(=O)oc2c1)CCCC3 (centres undefined) was read as ELG1 repair inh inconclusive, SMN2 splice up -4%, ELG1 genotox inconclusive, Rab9 prom act 24%, FLuc modulator 15µM* and NPC1 prom act 22%.
Screening COc1cccc(CNC(=O)c2oc3ccc4c(c3c2C)C(=O)CC(C)(C)O4)c1OC returned SMN2 splice up 6% and FLuc modulator 3.4µM*.
For COc1ccc(-c2nc3ccccc3s2)cc1NC(=O)c1cc2ccccc2o1 the results were SMN2 splice up -3% and FLuc modulator -1%.
`CCOc1cccc(/C=C2\NC(=S)N(c3ccccc3)C2=O)c1O` gave ELG1 repair inh inconclusive, ELG1 genotox 12%, Rab9 prom act inconclusive, FLuc modulator 5.4µM* and NPC1 prom act 1%.
O=[N+]([O-])c1c(NCCCO)cc(N2CCN(Cc3ccc4c(c3)OCO4)CC2)c2nonc12 was read as ELG1 repair inh 23µM*, SMN2 splice up -75%, ELG1 genotox -6%, Rab9 prom act -3%, FLuc modulator -1% and NPC1 prom act -2%.
For Cc1ccc(C(=O)CSc2cnc3ccccc3n2)cc1C the results were ELG1 repair inh inconclusive, SMN2 splice up -73%, ELG1 genotox 9.2µM*, Rab9 prom act -1%, FLuc modulator 7.6µM* and NPC1 prom act -3%.
For CCOC(=O)c1c(NC(=O)c2ccncc2)sc(C)c1C the results were ELG1 repair inh -4%, SMN2 splice up -2%, ELG1 genotox -5%, Rab9 prom act -3%, FLuc modulator -11% and NPC1 prom act -11%.
Screening CCOC(=O)N/N=C\c1ccc(OC/C=C/c2ccccc2)c(OC)c1 returned ELG1 repair inh 10%, ELG1 genotox -6%, Rab9 prom act 8%, FLuc modulator 12µM* and NPC1 prom act 3%.
`Cc1ccc(C)c(N2CCN(C(c3ccc(F)cc3)c3nnc(-c4ccccc4)o3)CC2)c1` (centres undefined) gave SMN2 splice up -10% and FLuc modulator -5%.
Screening COc1cccc(-c2sc3ccccc3c2-c2ccc(OCCN(C)C)cc2)c1 returned ELG1 repair inh inconclusive and ELG1 genotox -10%.
For COc1ccc(C(=O)Nc2cc3c(cc2C(=O)c2ccccc2Cl)OCCO3)cc1 the results were SMN2 splice up 2% and FLuc modulator -11%.
Screening Cc1cccc(NC(=O)C2=C(O)c3ccccc3N(C)S2(=O)=O)c1 returned ELG1 repair inh 11%, SMN2 splice up 14%, ELG1 genotox -2%, Rab9 prom act 1%, FLuc modulator 17µM* and NPC1 prom act 1%.
CN(C)c1ccc(N=Nc2ccccc2Br)cc1 was read as ELG1 repair inh inconclusive, ELG1 genotox inconclusive, Rab9 prom act 6.3µM*, FLuc modulator 0.19µM* and NPC1 prom act 3.5µM*.
`Cc1ccc(OCc2ccoc2C(=O)O)cc1C` gave ELG1 repair inh inconclusive, SMN2 splice up 3%, ELG1 genotox 5%, Rab9 prom act -3%, FLuc modulator 19µM* and NPC1 prom act 0%.
Screening O=C(O)c1ccccc1NC(=S)NC(=O)c1sc2ccccc2c1Cl returned ELG1 repair inh inconclusive, SMN2 splice up 26%, ELG1 genotox 4%, Rab9 prom act 25%, FLuc modulator 24µM* and NPC1 prom act 15%.
CCOC(=O)CNc1c(-c2ccc(O)cc2)nc2ccccn12 was read as ELG1 repair inh 17%, SMN2 splice up -1%, ELG1 genotox 4%, Rab9 prom act 24%, FLuc modulator inconclusive and NPC1 prom act 3%.
